The values below come from PubChem BioAssay (NCI).

Compounds without any hit were thinned out: in the full panel of roughly 83,000, 20% have a hit.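 Single-concentration screen, 48 h exposure, 96-well plates. Endpoint: percent growth. Below 10 = active.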 Unmarked numbers belong to inactive results. Activity calls are given as the source filed them.

Assay in all cases: NCI-60 one-dose screen, 48 h (100 = growth as untreated, 0 = no growth, -100 = all killed)
The subject of one experiment is NCI-H23 lung. The conditions noted are these: 10 µM unless noted.
The subject of the next experiment is NCI-H226 lung. The conditions noted are these: 10 µM unless noted.
The next experiment deals with NCI-H322M lung. As to conditions: 10 µM unless noted.
A further experiment relates to HOP-62 NSCLC. The conditions noted are these: 10 µM unless noted.
Another experiment has as its system NCI-H460 lung. The conditions noted are these: 10 µM unless noted.
In the next experiment the test system is HOP-92 NSCLC. The conditions noted are these: 10 µM unless noted.
For the next experiment, the system named is NCI-H522 lung. The conditions noted are these: 10 µM unless noted.
Another experiment concerns A549/ATCC NSCLC. The conditions noted are these: 10 µM unless noted.
A further experiment deals with 786-0 renal. As to conditions: 10 µM unless noted.
The test system of a further experiment is COLO 205 colon. The conditions noted are these: 10 µM unless noted.
The subject of another experiment is DU-145 prostate. The conditions noted are these: 10 µM unless noted.
Another experiment concerns K-562 leukemia. As to conditions: 10 µM unless noted.
The next experiment relates to MALME-3M melanoma. The conditions noted are these: 10 µM unless noted.
A further experiment relates to MDA-MB-231 breast. As to conditions: 10 µM unless noted.
Another experiment relates to RXF 393 renal. The conditions noted are these: 10 µM unless noted.
A further experiment deals with SF-268 CNS. As to conditions: 10 µM unless noted.
Another experiment concerns SF-295 CNS. The conditions noted are these: 10 µM unless noted.
Another experiment deals with SF-539 CNS. As to conditions: 10 µM unless noted.
The next experiment concerns UACC-257 melanoma. The conditions noted are these: 10 µM.
The subject of a further experiment is M14 melanoma. The conditions noted are these: 10 µM unless noted.

As for `CC(C)C[C@H](NC(=O)[C@H](Cc1ccccc1)n1ccc(N2CCCCC2)cc1=O)B(O)O`, the growth with NCI-H23 lung is 19.7%; in the experiment with NCI-H226 lung, -68.7% (active); in the experiment with NCI-H322M lung, 70.7%; in the experiment on HOP-62 NSCLC, 13.1%; in the experiment with NCI-H460 lung it was 34.7%; in the experiment on HOP-92 NSCLC, -10.1% (active). In addition, the growth is -7.97% (active) in the experiment on NCI-H522 lung; 19% with A549/ATCC NSCLC; 28% in the experiment on 786-0 renal; 28.9% with COLO 205 colon; 41.3% in the experiment with DU-145 prostate; 9.62% (active) in the experiment on K-562 leukemia. Further, the growth in the experiment with MALME-3M melanoma was -23.8% (active); in the experiment with MDA-MB-231 breast it was -26.2% (active); in the experiment with RXF 393 renal it was -54% (active); in the experiment on SF-268 CNS it was -8.05% (active); in the experiment with SF-295 CNS, 7.12% (active); in the experiment with SF-539 CNS, -11.5% (active). Also, the results for the growth in the experiment on UACC-257 melanoma and in the experiment on M14 melanoma were -16.9% (active) and 12.5%, respectively.
Regarding `Nc1c(C(=O)Nc2ccccc2)sc2nc3c(cc12)CCCCC3`, the growth is 36.6% in the experiment with NCI-H23 lung; 27.3% with NCI-H226 lung; 21.3% in the experiment with NCI-H322M lung; 7.61% (active) in the experiment on HOP-62 NSCLC; 6.63% (active) in the experiment on NCI-H460 lung; -4.43% (active) with HOP-92 NSCLC. The growth in the experiment with NCI-H522 lung was 30.2%; in the experiment with A549/ATCC NSCLC, 18.4%; in the experiment on 786-0 renal it was 15.7%; in the experiment with COLO 205 colon, 9.29% (active); with DU-145 prostate, 4.69% (active); in the experiment with K-562 leukemia it was 14.8%. The growth with MALME-3M melanoma is -5.3% (active); with MDA-MB-231 breast, 22.2%; in the experiment on RXF 393 renal, -5.96% (active); with SF-268 CNS, 30.5%; in the experiment on SF-295 CNS, -4.71% (active); in the experiment on SF-539 CNS, 7.96% (active). The growth in the experiment on UACC-257 melanoma was 41.5%; with M14 melanoma it was 6.74% (active).
Turning to `COc1ccc(-c2nc3sccn3c2-c2ccnc(NCCCNS(=O)(=O)c3ccc(C)cc3)n2)cc1`, the growth with NCI-H23 lung is 26.6%; with NCI-H226 lung, 13.7%; in the experiment on NCI-H322M lung, 65%; in the experiment with HOP-62 NSCLC it was 86.5%; in the experiment on NCI-H460 lung, 40%; in the experiment on HOP-92 NSCLC it was 67.5%. Besides, the growth in the experiment on NCI-H522 lung is 21.4%; in the experiment on A549/ATCC NSCLC it was 38.8%; with 786-0 renal, 43.6%; with COLO 205 colon it was 11.5%; in the experiment with DU-145 prostate, 34.1%; in the experiment with K-562 leukemia it was 19.9%. Moreover, the growth in the experiment on MALME-3M melanoma is 54.7%; in the experiment on MDA-MB-231 breast, 23.5%; in the experiment with RXF 393 renal, 34.6%; in the experiment with SF-268 CNS it was 38.1%; in the experiment with SF-295 CNS it was 21.4%; with SF-539 CNS, 56.9%. In addition, the values for the growth in the experiment with UACC-257 melanoma and with M14 melanoma were 40% and 23.2%, respectively.
As for `COc1ccc2c(c1)C(=O)/C(=C/c1ccc(O)cc1)O2`, the growth with NCI-H23 lung was 93.9%; in the experiment with NCI-H226 lung, 78.2%; in the experiment with NCI-H322M lung it was 86.6%; in the experiment with HOP-62 NSCLC, 90.8%; with NCI-H460 lung, 91.2%; in the experiment with HOP-92 NSCLC it was -40% (active). Also, the growth is -97.9% (active) in the experiment on NCI-H522 lung; 91.8% with A549/ATCC NSCLC; 101% in the experiment on 786-0 renal; 24.8% in the experiment on COLO 205 colon; 109% in the experiment with DU-145 prostate; 59.7% with K-562 leukemia. Moreover, the growth in the experiment on MALME-3M melanoma was 71.2%; in the experiment on MDA-MB-231 breast, 78.5%; in the experiment with RXF 393 renal, -59.9% (active); in the experiment on SF-268 CNS, 97.9%; in the experiment on SF-295 CNS, 98.1%; in the experiment with SF-539 CNS, 80.2%. Besides, the growth in the experiment with UACC-257 melanoma is 86.7%; in the experiment on M14 melanoma, 93.4%.
`CC[C@H](C)[C@H]1NC(=O)[C@@H](N[C@](C)(O)[C@@H](N)CC(C)C)[C@@H](C)OC(=O)[C@H](Cc2ccc(OC)cc2)N(C)C(=O)[C@@H]2CCCN2C(=O)[C@H](CC(C)C)NC(=O)[C@@H](C)C(=O)[C@H](C(C)C)OC(=O)C[C@@H]1O`: the growth was -29.6% (active) with NCI-H23 lung; -11.1% (active) in the experiment with NCI-H226 lung; -22.4% (active) with NCI-H322M lung; -31.1% (active) in the experiment with HOP-62 NSCLC; -11.8% (active) in the experiment with NCI-H460 lung; -14.1% (active) with HOP-92 NSCLC. The growth with NCI-H522 lung is -37.7% (active); with A549/ATCC NSCLC, -22.7% (active); in the experiment on 786-0 renal, -25.5% (active); in the experiment with COLO 205 colon, -65.1% (active); in the experiment on DU-145 prostate, -17.5% (active); with K-562 leukemia it was 2.2% (active). In addition, the growth was -21.4% (active) in the experiment with MALME-3M melanoma; -15.8% (active) with MDA-MB-231 breast; -33.1% (active) in the experiment with RXF 393 renal; -1.13% (active) in the experiment on SF-268 CNS; -52.1% (active) in the experiment with SF-295 CNS; -27.6% (active) in the experiment with SF-539 CNS. Further, the growth was -24.7% (active) with UACC-257 melanoma and -75.3% (active) in the experiment with M14 melanoma.
For the compound `COc1ccc(C2SCC(=O)N2NC(=O)c2ccc(NC(=O)c3ccccn3)cc2)cc1OC` (stereo not given), the growth in the experiment on NCI-H23 lung is 102%; in the experiment with NCI-H226 lung, 94.3%; in the experiment with NCI-H322M lung it was 95.2%; in the experiment on HOP-62 NSCLC, 88.1%; in the experiment on NCI-H460 lung, 113%; in the experiment on HOP-92 NSCLC it was 116%. In addition, the growth was 81.8% in the experiment on NCI-H522 lung; 91.7% in the experiment on A549/ATCC NSCLC; 97.2% with 786-0 renal; 109% in the experiment with COLO 205 colon; 105% in the experiment on DU-145 prostate; 95.9% in the experiment with K-562 leukemia. In addition, the growth in the experiment on MALME-3M melanoma was 105%; in the experiment on MDA-MB-231 breast, 102%; in the experiment on RXF 393 renal, 103%; in the experiment on SF-268 CNS it was 96.5%; in the experiment with SF-295 CNS, 101%; with SF-539 CNS it was 98.8%. Also, the values for the growth in the experiment on UACC-257 melanoma and in the experiment on M14 melanoma were 92.2% and 102%, respectively.
Regarding `CNC(=O)Cc1nc(-c2cccc(NS(=O)(=O)c3c(F)cccc3F)c2F)c(-c2ccnc(Nc3ccccc3)n2)s1`, the growth with NCI-H23 lung was 56%; in the experiment with NCI-H226 lung, 74.3%; in the experiment with NCI-H322M lung it was 60.8%; in the experiment on HOP-62 NSCLC, 43.3%; with NCI-H460 lung it was 94%; in the experiment with HOP-92 NSCLC, 17.3%. In addition, the growth was 54.8% in the experiment with NCI-H522 lung; 55.3% in the experiment on A549/ATCC NSCLC; 64% in the experiment on 786-0 renal; 7.06% (active) in the experiment with COLO 205 colon; 79.5% in the experiment on DU-145 prostate; 20.5% with K-562 leukemia. Besides, the growth is 0.396% (active) with MALME-3M melanoma; -14.3% (active) in the experiment with MDA-MB-231 breast; -6.63% (active) in the experiment on RXF 393 renal; 54.9% in the experiment with SF-268 CNS; 101% in the experiment on SF-295 CNS; 68.9% with SF-539 CNS. Besides, the figures for the growth with UACC-257 melanoma and in the experiment on M14 melanoma were 7.77% (active) and 2.35% (active), respectively.
As for `NC(CC(N)C(=O)O)C(=O)O` (stereo not given), the growth with NCI-H23 lung was 107%; in the experiment on NCI-H226 lung, 103%; in the experiment with NCI-H322M lung, 103%; in the experiment with HOP-62 NSCLC it was 117%; with NCI-H460 lung, 108%; in the experiment on HOP-92 NSCLC it was 115%. The growth in the experiment with NCI-H522 lung is 79.7%; in the experiment with A549/ATCC NSCLC, 99.4%; in the experiment with 786-0 renal, 105%; with COLO 205 colon, 115%; in the experiment on DU-145 prostate, 115%; with K-562 leukemia, 91.8%. Further, the growth with MALME-3M melanoma is 104%; with MDA-MB-231 breast, 103%; in the experiment on RXF 393 renal, 89.6%; with SF-268 CNS it was 109%; in the experiment on SF-295 CNS, 101%; in the experiment with SF-539 CNS it was 97.9%. Besides, the growth in the experiment on UACC-257 melanoma is 95.2%; in the experiment with M14 melanoma, 104%.
